Screening data deposited in PubChem BioAssay by National Center for Advancing Translational Sciences (NCATS).
Only some compounds are listed: those with a hit (about 3.2% of all), similar ones and a draw of the others.
Tau fibril ThT = tau fibrillization inhibition (ThT binding); recombinant tau K18 P301L, heparin-induced fibrillization, ThT fluorescence; actives 2.1% (n = 270,000); Potency, µM (doses to about 57.4 µM), for the others: top-dose activity, negative = inhibition, hits mostly inhibitors; further: potency means the concentration at half of the fitted maximal effect; on the % scale 0 is the no-effect control and ±100 the full control effect; nearly all actives have a fitted effect of over 55% in size
Target sequence (P10636 561-689 P618L limits assumed): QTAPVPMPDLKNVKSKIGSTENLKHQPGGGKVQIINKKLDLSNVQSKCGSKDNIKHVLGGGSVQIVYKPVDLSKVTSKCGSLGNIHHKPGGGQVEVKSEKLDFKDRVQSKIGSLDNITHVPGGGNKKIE
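Tau K18 P301L fragment (15 uM unlabeled plus 0.24 uM Alexa 594-labeled) in 100 mM sodium acetate pH 7 with compound, fibrillization induced by 20 uM heparin for 6 hr at 37 C. Thioflavin T (30 uM) added, fluorescence read after 1 hr (ex 450, em 510 nm).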
Tau FP inhib = blocks human tau fibril formation measured by polarization. Potency, µM (highest dose often 57.7 µM), without a hit: at the top dose activity, negative = inhibition, hits mostly inhibitors. K18 P301L tau heparin fibrillization, Alexa594 FP, 6 h. P10636. actives 0.39% (n = 280,000); further: potency means the concentration at half of the fitted maximal effect; on the % scale 0 is the no-effect control and ±100 the full control effect; nearly all actives have a fitted effect of over 55% in size
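Human tau K18 […] P301L fragment, 15 uM unlabeled plus 0.24 uM Alexa 594-labeled tau (final), with compound and 20 uM heparin in 100 mM sodium acetate pH 7; 6 hr at 37 C, then Alexa 594 FP read.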
Lamin A splicing = modulators of lamin A splicing; AID 1487; actives 0.01% (n = 200,000); HeLa LMNA splicing GFP/RFP minigene ratio, 48 h; Potency, µM (top dose mostly 46.1 µM), for the others: at the top dose ratio change, negative = inhibition, most hits filed as inhibitors; active means well fitted inhibition curve with a large enough effect in the signal ratio, with a control signal flat, not every such curve was filed as active; inconclusive means small, poorly fitted or top-dose-only effect, or effect the other way, or a change in a side signal; the % refers to the signal ratio; further: potency means the concentration at half of the fitted maximal effect; on the % scale 0 is the no-effect control and ±100 the full control effect
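S3 HeLa stable clones carrying a lamin A-EGFP splicing minigene plus DsRed2 were seeded at 600 cells/well in Opti-MEM with 2% FBS, pin-dosed and incubated 48 h at 37°C. Acumen cytometry (488 nm) gave the GFP/RFP total-intensity ratio.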
CBFb-RUNX1 inh = CBF-beta/RUNX1 interaction disruption. Q01196+Q13951. AlphaScreen CBFb-His/RUNX1-biotin binding, biochemical. Potency, µM (top dose mostly 59.8 µM), for inactives: at the highest dose activity, negative = inhibition, actives largely listed as inhibitors. 230,000 tested, under 10 active; further: % of control where 0% means no effect
Target sequence (Q01196 whole entry, looked up): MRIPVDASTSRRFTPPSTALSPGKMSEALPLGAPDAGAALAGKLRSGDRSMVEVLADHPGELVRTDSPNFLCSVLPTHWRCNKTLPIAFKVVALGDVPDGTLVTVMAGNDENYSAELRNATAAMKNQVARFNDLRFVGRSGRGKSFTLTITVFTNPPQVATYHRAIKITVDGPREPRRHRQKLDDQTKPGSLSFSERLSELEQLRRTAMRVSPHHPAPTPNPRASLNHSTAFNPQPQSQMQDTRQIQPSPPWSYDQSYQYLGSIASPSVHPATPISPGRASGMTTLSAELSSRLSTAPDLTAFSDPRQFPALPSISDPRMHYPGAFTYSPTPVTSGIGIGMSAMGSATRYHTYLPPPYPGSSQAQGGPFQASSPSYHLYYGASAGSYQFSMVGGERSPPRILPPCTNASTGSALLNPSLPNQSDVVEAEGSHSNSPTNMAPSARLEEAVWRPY
Target sequence (Q13951 whole entry, looked up): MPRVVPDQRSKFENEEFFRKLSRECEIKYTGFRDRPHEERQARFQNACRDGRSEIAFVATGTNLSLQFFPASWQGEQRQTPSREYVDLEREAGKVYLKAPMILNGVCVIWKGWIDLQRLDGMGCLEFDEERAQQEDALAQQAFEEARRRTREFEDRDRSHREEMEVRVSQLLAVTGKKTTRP
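Inhibition was taken as any reduction in AlphaScreen signal from the CBF-beta–RUNX1 pair (His and biotin tags, 30 nM each), measured after compound (15 min) and bead (90 min) incubations at room temperature.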
Tau fluor counter = counter-screen for tau fibril formation inhibitors | AID 1463 | actives 0.93% (n = 280,000) | tau K18 P301L (four-repeat tau fragment) Alexa594 fluorescence, heparin fibrillization | Potency, µM (titrated, usually from 57.7 µM), for inactives: at the highest dose activity change, negative = decrease; further: potency means the concentration at half of the fitted maximal effect; on the % scale 0 is the no-effect control and ±100 the full control effect; nearly all actives have a fitted effect of over 55% in size
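Human K18 P301L tau (15 uM unlabeled plus 0.24 uM Alexa 594-labeled, final) in 100 mM sodium acetate pH 7 was mixed with compound and 20 uM heparin and incubated 6 hr at 37 C.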
JMJD2E inh = inhibitors of human JMJD2E histone demethylase; actives 1.6% (n = 230,000); Potency, µM (titrated, usually from 57.1 µM), for the others: at the highest dose activity change, negative = inhibition, most hits filed as inhibitors; JMJD2E catalytic domain, FDH-coupled NADH fluorescence (FDH is formaldehyde dehydrogenase);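 further: potency means the concentration at half of the fitted maximal effect; 0% = wells with enzyme and -100% = buffer wells without enzyme; nearly all actives have a fitted effect of over 50% in size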
Starred values were filed as active, the others as inactive; ! = not confirmed by another sample; [ ] = dose if it differs, or a comment. Unless noted, the call rests on the fitted dose curve; in most records, active means well fitted curve in the direction sought with a large enough effect; inconclusive means small, poorly fitted or top-dose-only effect, or another doubt; inactive means no such curve, though single readings can be large; an effect the other way counts as inactive or inconclusive.

How did O=C1c2ccccc2C(=O)c2ccccc21 do in these assays?
Tau fibril ThT: 7%; Tau FP inhib: -1%; Lamin A splicing: -21%; CBFb-RUNX1 inh: 19%; Tau fluor counter: -3%; JMJD2E inh: 3%

Results for CCCN1CCc2cc(O)cc3c2C1Cc1ccc(O)c(O)c1-3 (stereo not given) ?
Tau fibril ThT: 16µM*; Tau FP inhib: 35µM*; Lamin A splicing: inconclusive; CBFb-RUNX1 inh: inconclusive; Tau fluor counter: 16µM*[quencher]; JMJD2E inh: inconclusive

Results for O=C1NC(=O)C(=Cc2ccc(Oc3ccc([N+](=O)[O-])cc3)cc2)C(=O)N1 ?
Tau fibril ThT: 13µM*; Tau FP inhib: inconclusive; CBFb-RUNX1 inh: 0%; Tau fluor counter: -8%; JMJD2E inh: 6%

What do the screens show for `CC(C)c1ccc(N2C(=O)NC(=O)/C(=C\c3cnc(-c4ccccc4)nc3)C2=O)cc1`?
Tau fibril ThT: 22µM*; Tau FP inhib: inconclusive; Lamin A splicing: 12%; CBFb-RUNX1 inh: -6%; Tau fluor counter: -19%; JMJD2E inh: 20µM*

How did NC(=O)CI do in these assays?
Tau fibril ThT: -6%; Tau FP inhib: -5%; Lamin A splicing: inconclusive; CBFb-RUNX1 inh: 33%; Tau fluor counter: -6%; JMJD2E inh: 32µM*

What do the screens show for `O=C1C=Cc2ccccc2C1=O`?
Tau fibril ThT: 2.5µM*; Tau FP inhib: 4.5µM*; Lamin A splicing: inconclusive; CBFb-RUNX1 inh: -29%; Tau fluor counter: inconclusive; JMJD2E inh: 14µM*

How did Cc1ccc(/C=C2\C(=O)NC(=S)N(c3ccccc3F)C2=O)s1 do in these assays?
Tau fibril ThT: 18µM*; Tau FP inhib: 1%; Lamin A splicing: inconclusive; CBFb-RUNX1 inh: -2%; Tau fluor counter: inconclusive; JMJD2E inh: -1%

How did Nc1ncnc2c1ncn2[C@@H]1O[C@H](COP(=O)(O)OP(=O)(O)OP(=O)(O)O)[C@H]2OC3(O[C@H]21)C([N+](=O)[O-])=CC(=[N+]([O-])[O-])C=C3[N+](=O)[O-] (stereo not given in full) do in these assays?
Tau fibril ThT: inconclusive; Tau FP inhib: 3%; CBFb-RUNX1 inh: -9%; Tau fluor counter: 8%

What do the screens show for `CNC[C@H](O)c1ccc(OC(=O)C(C)(C)C)c(OC(=O)C(C)(C)C)c1`?
Lamin A splicing: inconclusive; CBFb-RUNX1 inh: 8%[21.7 µM]; JMJD2E inh: 4%[25.5 µM]

What do the screens show for `CCCCC/C=C\C/C=C\C/C=C\C/C=C\CCCC(=O)O`?
Tau fibril ThT: 28µM*!; Tau FP inhib: inconclusive; Lamin A splicing: inconclusive; CBFb-RUNX1 inh: 26%; Tau fluor counter: inconclusive; JMJD2E inh: 28µM*!

Results for CCOCCc1nn2c(=O)cc(COC(=O)Cc3ccccc3)nc2s1 ?
Tau fibril ThT: -8%; Tau FP inhib: 2%; Lamin A splicing: inconclusive; Tau fluor counter: -8%

What do the screens show for `C(=N\NC1=NCCCCC1)/c1c[nH]c2ccccc12`?
Tau FP inhib: -11%; CBFb-RUNX1 inh: 8%; Tau fluor counter: -5%; JMJD2E inh: -8%

Results for COC(=O)c1nc(-c2ccc3c(n2)C(=O)C(N)=C(OC)C3=O)c(N)c(-c2ccc(OC)c(OC)c2O)c1C ?
Tau FP inhib: inconclusive; CBFb-RUNX1 inh: -7%; Tau fluor counter: inconclusive; JMJD2E inh: 20µM*

What do the screens show for `CC(=O)Nc1c2sscc-2n(C)c1=O`?
Tau fibril ThT: 16µM*; Tau FP inhib: inconclusive; CBFb-RUNX1 inh: inconclusive; Tau fluor counter: -18%

How did Cc1cc(NS(=O)(=O)c2ccc(N)cc2)no1 do in these assays?
Tau fibril ThT: -3%; Tau FP inhib: inconclusive; Lamin A splicing: -6%; CBFb-RUNX1 inh: 7%; Tau fluor counter: 1%; JMJD2E inh: -12%

How did Brc1ccc2[nH]cc(/C=N/N3CCCCC3)c2c1 do in these assays?
Tau fibril ThT: inconclusive; Tau FP inhib: 16%; Lamin A splicing: inconclusive; CBFb-RUNX1 inh: -2%; Tau fluor counter: 11µM*[quencher]; JMJD2E inh: -15%

How did O=C1NC(=O)C2(Cc3ccccc3N3CCCC32)C(=O)N1c1ccc(Cl)cc1 (stereo not given) do in these assays?
Tau fibril ThT: inconclusive; Tau FP inhib: inconclusive; Lamin A splicing: inconclusive; CBFb-RUNX1 inh: -6%; Tau fluor counter: -6%; JMJD2E inh: 25µM*

Results for COc1ccc2c(c1O)-c1cc(O)cc3c1[C@@H](C2)N(C)CC3 ?
Tau fibril ThT: -16%; Tau FP inhib: 0%; CBFb-RUNX1 inh: -17%; Tau fluor counter: -18%

Results for C=CCN1C(=O)NC(=O)/C(=C/c2cc3c4c(c2)CCCN4CCC3)C1=O ?
Tau fibril ThT: 18µM*; Tau FP inhib: inconclusive; Lamin A splicing: 12%; CBFb-RUNX1 inh: -20%; Tau fluor counter: -29%; JMJD2E inh: 20µM*

What do the screens show for `COc1ccc2nc(N3CCN(C(=O)CS(=O)(=O)c4ccc(C)cc4)CC3)sc2c1`?
Tau fibril ThT: inconclusive; Tau FP inhib: 7%; Lamin A splicing: inconclusive; Tau fluor counter: -13%

Results for Cc1ccc(N2C(=O)NC(=O)/C(=C/c3cnc(-c4ccccc4)nc3)C2=O)cc1C ?
Tau fibril ThT: 16µM*; Tau FP inhib: inconclusive; Lamin A splicing: inconclusive; CBFb-RUNX1 inh: -6%; Tau fluor counter: -23%; JMJD2E inh: 13µM*

Results for Cc1cccc(N2C(=O)NC(=O)/C(=C\c3cnc(-c4ccccc4)nc3)C2=O)c1 ?
Tau fibril ThT: 5%; Tau FP inhib: 4%; Lamin A splicing: -22%; CBFb-RUNX1 inh: -6%; Tau fluor counter: 2%; JMJD2E inh: -6%

How did Cc1ccc(/C=C2\C(=O)NC(=S)N(c3ccc(F)cc3)C2=O)s1 do in these assays?
Tau fibril ThT: inconclusive; Tau FP inhib: -2%; CBFb-RUNX1 inh: -1%; Tau fluor counter: -10%; JMJD2E inh: -1%

Results for CCc1ccc(NC(=O)c2ccc3oc(=O)n(Cc4ccccc4)c3c2)cc1 ?
Tau fibril ThT: inconclusive; Tau FP inhib: inconclusive; Lamin A splicing: -9%[46 µM]; Tau fluor counter: inconclusive

How did O=C1NC(=O)[C@]2(Cc3ccccc3N3CCN(c4ccccc4)CC32)C(=O)N1Cc1ccccc1 (stereo not given in full) do in these assays?
Tau fibril ThT: 32µM*; Tau FP inhib: inconclusive; Lamin A splicing: 4%; CBFb-RUNX1 inh: -7%; Tau fluor counter: -20%; JMJD2E inh: -11%

How did CCN(CC)c1ccc(CC2C(=O)N(C)C(=O)N(C)C2=O)cc1 do in these assays?
Tau fibril ThT: inconclusive; Tau FP inhib: inconclusive; Lamin A splicing: -9%; CBFb-RUNX1 inh: -6%; Tau fluor counter: 25µM*[fluorescent]; JMJD2E inh: -4%
